# Results filed as inconclusive are left out. Calls of active or inactive are those of the source. The call rests on the fitted dose curve; in most records, active means well fitted curve in the direction sought with a large enough effect in the signal ratio, with a control signal flat (not every such curve was filed as active); inconclusive means small, poorly fitted or top-dose-only effect, or effect the other way, or a change in a side signal; inactive means no such curve, though single readings can be large or run the other way; the % refers to the signal ratio.
# Target: Tyrosine-protein phosphatase non-receptor type substrate 1 (Homo sapiens) + Leukocyte surface antigen CD47 (Homo sapiens) (UniProt P78324+Q08722)
# Sequence (P78324 whole entry, looked up): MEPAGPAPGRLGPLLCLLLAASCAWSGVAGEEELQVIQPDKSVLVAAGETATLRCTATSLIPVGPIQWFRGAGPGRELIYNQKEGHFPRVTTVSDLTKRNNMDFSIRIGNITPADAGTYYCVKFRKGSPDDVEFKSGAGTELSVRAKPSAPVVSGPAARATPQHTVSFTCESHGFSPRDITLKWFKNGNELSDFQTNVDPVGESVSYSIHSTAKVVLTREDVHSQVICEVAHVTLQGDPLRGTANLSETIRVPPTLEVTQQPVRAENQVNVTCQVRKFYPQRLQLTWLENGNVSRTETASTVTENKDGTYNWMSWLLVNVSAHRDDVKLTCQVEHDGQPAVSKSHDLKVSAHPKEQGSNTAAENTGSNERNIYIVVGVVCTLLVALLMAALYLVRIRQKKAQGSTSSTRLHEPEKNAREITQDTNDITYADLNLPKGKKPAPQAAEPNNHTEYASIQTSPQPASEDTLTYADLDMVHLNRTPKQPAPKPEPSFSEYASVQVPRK
# Sequence (Q08722 whole entry, looked up): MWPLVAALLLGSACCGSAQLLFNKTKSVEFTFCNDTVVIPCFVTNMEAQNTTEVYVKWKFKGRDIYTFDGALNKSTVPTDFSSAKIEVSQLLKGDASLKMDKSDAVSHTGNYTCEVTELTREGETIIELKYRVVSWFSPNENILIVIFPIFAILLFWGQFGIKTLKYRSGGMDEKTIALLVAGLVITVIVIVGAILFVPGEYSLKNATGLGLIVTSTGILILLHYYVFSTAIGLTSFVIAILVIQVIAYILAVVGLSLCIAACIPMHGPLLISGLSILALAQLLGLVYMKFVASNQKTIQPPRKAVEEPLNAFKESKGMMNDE
# Test: CD47-SIRPalpha protein protein interaction - LANCE assay qHTS validation (AID 1347057)
# Conditions: Recombinant CD47-His / biotin-SIRPalpha, TR-FRET ratio; series mostly up to 38.3 µM
# Text: SIRPalpha is a myeloid cell expressed immunomodulatory receptor that binds the tumor expressed immune checkpoint CD47. Therapeutic disruption of this interaction leads to immune-mediated tumor rejection. This assay was used to quantitate CD47-SIRPalpha binding biochemically and evaluate chemical libraries for novel CD47-SIRPalpha inhibitors. To recapitulate the biological interaction of CD47 and SIRPalpha, we designed expression constructs to produce their recombinant, soluble, extracellular interaction domains. CD47 was produced with an N-terminal 6His tag. SIRPalpha was produced with an N-terminal Avi-Tag for site-specific biotin incorporation. The CD47-SIRPalpha interaction was measured by TR-FRET using affinity tag linked reagents (anti-6His-Eu donor and streptavidin-APC acceptor). SIRPalpha without biotin incorporation was used as a positive control inhibitor.
# PROTOCOL TABLE (as described by Miller, T. et al. 2019)
# SEQUENCE No. (e.g., 1, 2, 3, etc.); […] (e.g., Cells, Incubation, Reagent, etc.); VALUE and DESCRIPTION.
# 1a. Reagent. 3 uL CD47-His (12.5 nM) and Anti-His Eu Donor reagent (3 nM) added to respective wells in Assay buffer; white/solid bottom high base, med bind 1536-well plates (Greiner 789075)
# 1b. Reagent. 2 uL Assay buffer negative control for background fluorescence
# 2. Reagent. 23 nL library compounds (7-pt, 1:4 intraplate titration series) or DMSO control transferred by Pin Tool
# 3. Centrifuge. Centrifuge plate for 30 s at 1000 RPM
# 4. Incubation.#Incubate reagents at room temperature for 30 min, protected from light
# 5. Reagent. 2 uL SIRPalpha-biotin (100 nM) in Assay buffer
# 6. Incubation.#Incubate reagents at room temperature for 30 min, protected from light
# 7. Reagent. 1 uL SAV-APC (26 nM) acceptor reagent added to respective wells
# 8. Centrifuge. Centrifuge plate for 30 s at 1000 RPM
# 9. Incubation. Incubate reagents at room temperature for 30 min, protected from light
# 10. Detector. Measure Top TR-FRET on EnVision (Eu/APC filter set); calculate ratio Ch1/Ch2
# 1. Assay buffer composition.#Phosphate buffered saline (PBS; 10 mM Phosphate, 137 mM NaCl, and 2.7 mM KCl; pH 7.4), 0.05% IGEPAL CA-630
# 2. 23nL of […] library compounds (7 plates) or DMSO vehicle control transferred to 9 Greiner white/solid bottom high base, TC plates in 7 interplate 1:5 titrations (see Yasgar, A. et al. 2008) with Pintool. Two of the 9 plates are DMSO-only in compound field at beginning and end of compound library-treated plates.
# 10. Detector settings#Mirror = LANCE/DELFIA Dual Enh; Ex. Filter = UV2[TRF] 320; Em. Filter = APC 665; 2nd Em. Filter = Europium 615; Measurement h = 6.5; Ex. light (%) = 100; Delay = 60 us; Window t = 100 us; No. Seq. windows = 1; Time between flashes = 2000us; No. of flashes = 100; No. of flashes for 2nd detector = 100; Calculation: "Ratio Ch1/Ch2"
row,Compound,outcome
1,NC1=NCC2c3ccccc3Cc3ccccc3N12 (stereo not given),inactive
2,O=C1CC2(CCCC2)CC(=O)N1CCCCN1CCN(c2ncccn2)CC1,inactive
3,C#CCN(C)CCCOc1ccc(Cl)cc1Cl,inactive
4,CO[C@@]1(NC(=O)CSCC#N)C(=O)N2C(C(=O)O)=C(CSc3nnnn3C)CS[C@@H]21,inactive
5,NC(N)=N/N=C/c1c(Cl)cccc1Cl,inactive
6,CN=C(NC#N)NCCSCc1nc[nH]c1C,inactive
7,C[C@]12CCC(=O)C=C1CC[C@@H]1[C@@H]2C(=O)C[C@@]2(C)[C@H]1CC[C@]2(O)C(=O)CO,inactive
8,COc1ccc(CCN(C)CCCC(C#N)(c2cc(OC)c(OC)c(OC)c2)C(C)C)cc1OC (stereo not given),inactive
9,CN1C[C@H](C(=O)N[C@]2(C)O[C@@]3(O)[C@@H]4CCCN4C(=O)[C@H](Cc4ccccc4)N3C2=O)C[C@@H]2c3cccc4[nH]cc(c34)C[C@H]21,inactive
10,CCOC(=O)C1=C(C)NC(C)=C(C(=O)OC)C1c1cccc([N+](=O)[O-])c1 (stereo not given),inactive
11,C(=C\c1ccccc1)/CN1CCN(C(c2ccccc2)c2ccccc2)CC1,inactive
12,C=CCc1ccccc1OCC(O)CNC(C)C (stereo not given),inactive
13,COc1cc2c(cc1OC)-c1cc(=Nc3c(C)cc(C)cc3C)n(C)c(=O)n1CC2,inactive
14,CC[N+](C)(C)c1cccc(O)c1,inactive
15,Cc1nc2sccn2c(=O)c1CCN1CCC(=C(c2ccc(F)cc2)c2ccc(F)cc2)CC1,inactive
16,Cc1cccc(C)c1NC(=O)C(C)N (stereo not given),inactive
17,CN(C)C(=O)Oc1cccc([N+](C)(C)C)c1,inactive
18,CCCCNC(=O)NS(=O)(=O)c1ccc(C)cc1,inactive
19,O=C(O)CCCCCCCC(=O)O,inactive
20,CCO/C([O-])=N/c1c[n+](N2CCOCC2)no1,inactive

row,Compound,outcome
1,CCCN1C[C@H](CSC)C[C@@H]2c3cccc4[nH]cc(c34)C[C@H]21,inactive
2,O=C(CCNNC(=O)c1ccncc1)NCc1ccccc1,inactive
3,CC(C)(C)c1ccc(C(=O)CCCN2CCC(OC(c3ccccc3)c3ccccc3)CC2)cc1,inactive
4,NC(=O)c1ncn([C@@H]2O[C@H](CO)[C@@H](O)[C@H]2O)c1O,inactive
5,Cc1ccc(=O)n(-c2ccccc2)c1,inactive
6,Cc1ccc(/C(=C\CN2CCCC2)c2ccccn2)cc1,inactive
7,Nc1nc(N)c2nc(-c3ccccc3)c(N)nc2n1,inactive
8,CCOC(=O)c1cnc2c(cnn2CC)c1NN=C(C)C,inactive
9,Nc1ncn([C@@H]2O[C@H](CO)[C@@H](O)[C@H]2O)c(=O)n1,inactive
10,CCN1CCC[C@H]1CNC(=O)c1c(O)c(Cl)cc(Cl)c1OC,inactive
11,C[C@H](CS)C(=O)N1CCC[C@H]1C(=O)O,inactive
12,N[C@@H](COP(=O)(O)O)C(=O)O,inactive
13,CN(C)CCN(Cc1cccs1)c1ccccn1,inactive
14,CCN(Cc1ccncc1)C(=O)C(CO)c1ccccc1 (stereo not given),inactive
15,C[C@@H](O)[C@H]1C(=O)N2C(C(=O)O)=C(SCCN=CN)C[C@H]12,inactive
16,O=C(O)CN(CCN(CC(=O)O)CC(=O)O)CCN(CC(=O)O)CC(=O)O,inactive
17,CN(C)CCCN1c2ccccc2Sc2ccccc21,inactive
18,Cc1nc2c([nH]1)c(=O)n(C)c(=O)n2Cc1ccco1,inactive
19,COc1cc(C(=O)OCCCN2CCCN(CCCOC(=O)c3cc(OC)c(OC)c(OC)c3)CC2)cc(OC)c1OC,inactive
20,CC1=C(C)C(=O)C(CCCCC#CCCCC#CCO)=C(C)C1=O,inactive

# Reference: PubChem BioAssay (NCATS)
